According to PubChem BioAssay (NCI):
This is part of a sample that, as a whole, favours compounds with a hit. Of some 83,000 tested, about 20% had one in any assay.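 Results are percent growth after 48 hours of single-concentration exposure. 100 means growth as in untreated cells, lower positive values show inhibition; negative values down to -100 show cell death.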 A number with no mark means an inactive call. Active and inactive are the calls of the source. How the source made its calls: active means growth percent below 10; inactive means the rest.

Each compound was assayed on UACC-257 melanoma (assay: NCI-60 one-dose screen, 48 h (100 = growth as untreated, 0 = no growth, -100 = all killed)). Settings: 10 µM unless noted.

Row | Compound | growth
1 | O=c1nc(-c2ccccc2)c2cc(-c3ccc(N4CCCC4)nc3)ccc2[nH]1 | 88.6%
2 | O=[N+]([O-])c1cccc(CN(Cc2cccc([N+](=O)[O-])c2O)c2ccccc2)c1O | 93.3%
3 | Oc1ccccc1-c1nc2c3ccccc3c3ccccc3c2o1 | 101%
4 | CN(C)CCCn1c2c(c3cc(-c4ccco4)ccc3c1=O)C(=O)c1ccccc1-2 | 102%
5 | COc1ccc(C2CC(c3ccc(OC)cc3O)=NN2c2ccc(S(N)(=O)=O)cc2)cc1 (stereo not drawn) | 56.6%
6 | Cc1c(Cl)cccc1NC(=O)c1sc2nc3c(cc2c1N)CCCCCC3 | 59.6%
7 | [2H]c1cc2c(c([2H])c1F)/C(=C/c1[nH]c(C)c(C(=O)NCCN(CC)CC)c1C)C(=O)N2 | 69.2%
8 | CC(=O)Oc1c2c(nc3c1c1ccccc1n3Cc1ccccc1)-c1ccccc1C2 | 93.2%
9 | C=C(C)[C@@H]1CC[C@]2(C(=O)n3ccnc3)CC[C@]3(C)[C@H](CC[C@@H]4[C@@]5(C)CCCNC(C)(C)[C@@H]5CC[C@]43C)[C@@H]12 | 5.14% (active)
10 | CC(C)C[C@H](C(=O)O)N(C)C(=O)[C@@H]1CCCN1C(=O)[C@H](C)OC(=O)[C@H](CCC(N)=O)NC(=O)[C@@H]1CCC(=O)N1 | 95.2%
11 | COC(=O)CCc1cc(O)c2c(c1)[C@@H](C(=O)OC)[C@H](c1ccc(O)c(O)c1)O2 | 85.6%
12 | CCCCN(CCCC)CC(CN(CC)CC)OC(=O)Nc1ccccc1 (stereo not drawn) | 111%
13 | COC(=O)CCc1n(Cc2ccc3ccccc3c2)c2ccccc2[n+]1Cc1ccc2ccccc2c1 | -28.2% (active)
14 | COc1ccc(Nc2nc(SCC(C)C)nc(-c3ccc(F)cc3)c2C#N)cc1 | 73%
15 | CCCS(=O)(=O)Nc1ccc(F)c(C(=O)c2c[nH]c3ncc(-c4ccc(OCCCC5CCCCN5)nc4)cc23)c1F (stereo not drawn) | -17% (active)
16 | CC(=O)c1ccc(NC(=O)CSc2nnc(-c3cc(-c4ccc(C)cc4)nc4ccccc34)o2)cc1 | 101%
17 | Oc1ccc(CNNc2ccnc3c(O)cccc23)c2cccnc12 | 38.3%
18 | COc1ccc(-c2cs/c(=N\N=C\c3ccc(O)cc3O)n2/N=C/c2ccc(O)cc2O)cc1 | -3.6% (active)
19 | c1ccc(-c2n(Cc3ccc4ccccc4n3)cc[n+]2Cc2ccc3ccccc3n2)cc1 | -14.6% (active)

Row | Compound | growth
20 | O=C1C(Cl)=C(NCCCN(CCCNC2=C(Cl)C(=O)c3ccccc3C2=O)C2=C(Cl)C(=O)c3ccccc3C2=O)C(=O)c2ccccc21 | 52.6%
21 | CCc1ccc(OCc2ccccc2C(=O)Nc2ccc3nc(C)cc(N)c3c2)cc1 | -79.7% (active)
22 | CC1CCN(CCCCCOc2ccc3oc4cc(Cl)ccc4c(=O)c3c2)CC1 | -38.8% (active)
23 | Nc1ccccc1NS(=O)(=O)c1ccc(Cl)cc1 | 98.4%
24 | COc1cc(C2=NNC(c3ccc(N(C)C)cc3)C2)cc(OC)c1OC (stereo not drawn) | 62.6%
25 | COc1cc(NC(=O)Nc2cnc(Nc3ccc(N4CCOCC4)cc3)nc2Oc2ccc(C(F)(F)F)cc2)cc(OC)c1 | 101%
26 | C=C(C)[C@@H]1CC[C@]2(C(=O)O)CC[C@]3(C)[C@H](CC[C@@H]4[C@@]5(C)C[C@@H](CC#Cc6ccc(Cl)cc6)C(=O)C(C)(C)[C@@H]5CC[C@]43C)[C@@H]12 | 75.6%
27 | Cc1cc(Nc2nc(SCc3ccc(C(=O)Nc4ccc(F)cc4N)cc3)nn3cccc23)n[nH]1 | 67.6%
28 | O=C(/C(=C/c1ccc([N+](=O)[O-])cc1)SCc1ccc(F)cc1)c1ccc(Cl)cc1 | 87.4%
29 | C#C[C@@]1(O)[C@@H](CO)O[C@@H](n2cc(Br)c3c(N)ncnc32)[C@@H]1O | 57.5%
30 | CC(=O)[C@@H]1CC[C@]2(C(=O)O)CC[C@]3(C)[C@H](CC[C@@H]4[C@@]5(C)Cc6c([nH]c7ccccc67)C(C)(C)[C@@H]5CC[C@]43C)[C@@H]12 | 84.2%
31 | CC[C@]12C=CCN3CC[C@@]4(c5cc(NC(=O)CCC(=O)O[C@H]6CC[C@H]7[C@@H]8CC[C@H]9CC(=O)CC[C@]9(C)[C@H]8CC[C@]67C)c(OC)cc5N(C)[C@H]4[C@@](O)(C(=O)OC)[C@@H]1OC(C)=O)[C@@H]32 | 94.5%
32 | CCCCCOC(=O)c1ccccc1O | 94.3%
33 | O=C1CCC23OC(c4ccccc4N12)C(O)C(O)C3O (stereo not drawn) | 102%
34 | N#Cc1c(NC(=O)c2cccs2)[n+]([O-])c2cc(C(F)(F)F)ccc2[n+]1[O-] | 91.4%
35 | Cc1[nH]c2ncnc(Oc3ccc(NC(=O)Nc4ccc(Cl)c(C(F)(F)F)c4)cc3)c2c1C | 64.2%
36 | c1cc(CNC23CC4CC(CC(C4)C2)C3)cc(C[N+](Cc2cccc(CNC34CC5CC(CC(C5)C3)C4)c2)(Cc2cccc(CNC34CC5CC(CC(C5)C3)C4)c2)Cc2cccc(CNC34CC5CC(CC(C5)C3)C4)c2)c1 (stereo not drawn) | 41.5% [42 µM]
37 | C[C@H]1[C@H](C)CC[C@]2(C(=O)OCCCC[P+](c3ccccc3)(c3ccccc3)c3ccccc3)CC[C@]3(C)C(=CC[C@@H]4[C@@]5(C)CC[C@H](OC(=O)C(Cl)Cl)C(C)(C)[C@@H]5CC[C@]43C)[C@H]12 | -78.9% (active)
38 | O=C(Nc1nc(-c2ccccc2)cs1)c1cc(-c2ccc(Br)cc2)nc2ccccc12 | 56%
